Structures are written as SMILES. About 83,000 compounds went through this panel and 20% of them were active in at least one assay; those are over-represented in the sample as a whole.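 Plates (96-well) were seeded with cells, treated with compound at one concentration, and incubated for 48 hours before percent growth was determined.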 Values without a mark were called inactive. Calls of active or inactive are those of the source. How the source made its calls: active means growth percent below 10; inactive means the rest.

The results in this text go back to PubChem BioAssay (NCI).

Among the test systems are DU-145 prostate; K-562 leukemia; MALME-3M melanoma; MDA-MB-231 breast; RXF 393 renal; SF-268 CNS; SF-295 CNS; SF-539 CNS; UACC-257 melanoma; M14 melanoma; HCT-15 colon; HT29 colon; SNB-75 CNS; SNB-19 CNS; U251 CNS; PC-3 prostate; SK-MEL-5 melanoma; UACC-62 melanoma; LOX IMVI melanoma; SK-MEL-28 melanoma.
Test in all cases: NCI-60 one-dose screen, 48 h (100 = growth as untreated, 0 = no growth, -100 = all killed)
Settings in all cases: 10 µM unless noted

For the compound `Cc1ccc(N=Nc2c(N)nn3c(-c4cc5cc(Br)ccc5oc4=O)ccnc23)cc1`, the growth in the assay on DU-145 prostate is 52.8%; in the assay on K-562 leukemia, 64.4%; in the assay with MALME-3M melanoma, 82%; in the assay with MDA-MB-231 breast, -11.1% (active); in the assay on RXF 393 renal, -3.16% (active); in the assay with SF-268 CNS, 16%. The growth with SF-295 CNS was 49%; in the assay with SF-539 CNS, -46.5% (active); with UACC-257 melanoma, 121%; in the assay on M14 melanoma, 65.1%; in the assay with HCT-15 colon, 79.2%; with HT29 colon, 65%. The growth was 61.3% in the assay with SNB-75 CNS; -13% (active) with SNB-19 CNS; 13% with U251 CNS; 88.3% in the assay with PC-3 prostate; 50.8% with SK-MEL-5 melanoma; 99.5% in the assay on UACC-62 melanoma. Also, the results for the growth in the assay on LOX IMVI melanoma and in the assay with SK-MEL-28 melanoma were 51.8% and 110%, respectively.

Turning to `CN(CCSSCCN1CCOCC1)C(=O)Oc1cc2c(c3ccccc13)[C@H](CCl)CN2C(=O)c1cc2cc(OCCCN3CCC3)ccc2[nH]1`, the growth with DU-145 prostate is -70.8% (active); in the assay with K-562 leukemia it was -34.6% (active); in the assay with MALME-3M melanoma it was -79.5% (active); in the assay with MDA-MB-231 breast, -23.7% (active); in the assay on RXF 393 renal, -77.4% (active); in the assay with SF-268 CNS it was 3.42% (active). Also, the growth with SF-295 CNS was 1.02% (active); with SF-539 CNS, -86.2% (active); in the assay with UACC-257 melanoma it was -17.1% (active); in the assay on M14 melanoma it was -72.5% (active); in the assay on HCT-15 colon, -49.3% (active); in the assay on HT29 colon, -40.5% (active). Besides, the growth with SNB-75 CNS was -46% (active); with SNB-19 CNS, -100% (active); in the assay on U251 CNS it was -60.3% (active); with PC-3 prostate, -21.9% (active); in the assay on SK-MEL-5 melanoma, -89.6% (active); in the assay on UACC-62 melanoma, -72.7% (active). Also, the growth in the assay on LOX IMVI melanoma was -73% (active); with SK-MEL-28 melanoma, -58% (active).

`Nc1nnc(-c2cncc(Br)c2)c(-c2c[nH]c3ccc(Br)cc23)n1`: the growth was 85.9% with DU-145 prostate; 19.1% with K-562 leukemia; 74.1% with MALME-3M melanoma; 48.7% with MDA-MB-231 breast; 55.6% in the assay with RXF 393 renal; 77.1% in the assay with SF-268 CNS. In addition, the growth in the assay with SF-295 CNS is 74.5%; with SF-539 CNS, 52.3%; in the assay with UACC-257 melanoma, 73.9%; in the assay on M14 melanoma, 44.5%; with HCT-15 colon, 37.1%; with HT29 colon, 35.6%. The growth in the assay on SNB-75 CNS was 50.5%; with SNB-19 CNS, 59.5%; in the assay on U251 CNS it was 63%; with PC-3 prostate, 56%; with SK-MEL-5 melanoma, 31.1%; in the assay on UACC-62 melanoma it was 55.2%. Besides, the figures for the growth in the assay on LOX IMVI melanoma and in the assay with SK-MEL-28 melanoma were 43.1% and 67.5%, respectively.

Regarding `Clc1ccc(CNc2nc(SCCN3CCOCC3)nc3c2cnn3CC(Cl)c2ccc(Br)cc2)cc1` (stereo not given), the growth in the assay on DU-145 prostate was 57.1%; with K-562 leukemia, 7.71% (active); with MALME-3M melanoma, 1.86% (active); in the assay on MDA-MB-231 breast, 44.1%; in the assay with RXF 393 renal, 51.1%; in the assay on SF-268 CNS, 49.3%. Besides, the growth in the assay on SF-295 CNS is 14.3%; in the assay on SF-539 CNS, 27.4%; in the assay on UACC-257 melanoma, 33.2%; with M14 melanoma it was 37.2%; in the assay on HCT-15 colon, 1.95% (active); with HT29 colon, -51.5% (active). In addition, the growth with SNB-75 CNS is 76.2%; in the assay on SNB-19 CNS, 50.4%; in the assay on U251 CNS, 38.3%; in the assay with PC-3 prostate it was 34.3%; with SK-MEL-5 melanoma, 42.3%; in the assay with UACC-62 melanoma, 57.5%. In addition, the growth in the assay with LOX IMVI melanoma is 30.9%; with SK-MEL-28 melanoma it was 56.2%.

Turning to `CC(=O)C[n+]1cccc2c3ccccc3ccc21`, the growth with DU-145 prostate was 105%; in the assay on K-562 leukemia it was 69%; in the assay on MALME-3M melanoma it was 63.5%; with MDA-MB-231 breast, 85.7%; with RXF 393 renal, 46.3%; in the assay on SF-268 CNS, 66.5%. The growth was 93.9% with SF-295 CNS; 89.6% in the assay with SF-539 CNS; 48.8% in the assay on UACC-257 melanoma; 98.7% in the assay with M14 melanoma; 97.5% with HCT-15 colon; 93.4% in the assay on HT29 colon. Besides, the growth with SNB-75 CNS was 113%; in the assay on SNB-19 CNS, 69.8%; with U251 CNS, 59.9%; in the assay with PC-3 prostate, 85.1%; in the assay on SK-MEL-5 melanoma, 56.6%; in the assay on UACC-62 melanoma it was 73.3%. For the same compound, the growth in the assay on LOX IMVI melanoma was 99.8%; with SK-MEL-28 melanoma it was 95.6%.

Regarding `N#CC1=C(c2ccco2)Nc2c(c(-c3ccccc3)nn2-c2ccccc2)C12C(=O)Nc1ccc(Br)cc12` (stereo not given), the growth is 70.5% with DU-145 prostate; 21.2% in the assay on K-562 leukemia; 90.7% with MALME-3M melanoma; 33.2% in the assay on MDA-MB-231 breast; 70.2% with RXF 393 renal; 49.1% in the assay with SF-268 CNS. Moreover, the growth was 72.5% in the assay on SF-295 CNS; -33% (active) with SF-539 CNS; 73.1% with UACC-257 melanoma; 42% with M14 melanoma; 38.6% with HCT-15 colon; 49.5% in the assay with HT29 colon. Besides, the growth in the assay on SNB-75 CNS is -8.95% (active); in the assay with SNB-19 CNS it was 60%; in the assay with U251 CNS it was 1.85% (active); in the assay with PC-3 prostate, 24.1%; with SK-MEL-5 melanoma, 59%; in the assay on UACC-62 melanoma, 51.5%. In addition, the values for the growth with LOX IMVI melanoma and in the assay with SK-MEL-28 melanoma were 21.3% and 67.5%, respectively.

As for `COc1ccc(-c2cc(-c3ccccc3)c(C#N)c(=O)[nH]2)cc1S(N)(=O)=O`, the growth with DU-145 prostate was 103%; with K-562 leukemia, 109%; in the assay with MALME-3M melanoma, 97.9%; in the assay on MDA-MB-231 breast, -18.1% (active); in the assay on RXF 393 renal, 100%; in the assay with SF-268 CNS, 101%. In addition, the growth with SF-295 CNS is 108%; with SF-539 CNS it was 96.3%; in the assay with UACC-257 melanoma, 98.9%; in the assay with M14 melanoma it was 99.7%; with HCT-15 colon, 106%; in the assay with HT29 colon it was 105%. Also, the growth is 89.4% in the assay on SNB-75 CNS; 92.3% in the assay with SNB-19 CNS; 98.5% with U251 CNS; 97.2% with PC-3 prostate; 104% in the assay with SK-MEL-5 melanoma; 110% in the assay with UACC-62 melanoma. In addition, the figures for the growth in the assay on LOX IMVI melanoma and in the assay with SK-MEL-28 melanoma were 94.5% and 107%, respectively.
